This note sets out measurements from PubChem BioAssay AID623996 (NMMLSC, 2012).

Results with a measured potency or affinity are listed apart. Calls of active or inactive are those of the source.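 How the source made its calls: active means fitted concentration giving half the maximal Nile Red retention below 100 µM; inactive means the rest.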

In the assay the target is Multidrug resistance protein CDR1 (Candida albicans) (UniProt P43071). As to the kind of experiment: CaCdr1 efflux pump inhibitor potency, dose response, singleplex, Cherry Pick2 set (AID 623996). As to conditions: S. cerevisiae AD/CaCDR1, Nile Red efflux inhibition, flow cytometry; series mostly up to 100 µM.
Chain of Multidrug resistance protein CDR1 (Candida albicans) (P43071 whole entry, looked up): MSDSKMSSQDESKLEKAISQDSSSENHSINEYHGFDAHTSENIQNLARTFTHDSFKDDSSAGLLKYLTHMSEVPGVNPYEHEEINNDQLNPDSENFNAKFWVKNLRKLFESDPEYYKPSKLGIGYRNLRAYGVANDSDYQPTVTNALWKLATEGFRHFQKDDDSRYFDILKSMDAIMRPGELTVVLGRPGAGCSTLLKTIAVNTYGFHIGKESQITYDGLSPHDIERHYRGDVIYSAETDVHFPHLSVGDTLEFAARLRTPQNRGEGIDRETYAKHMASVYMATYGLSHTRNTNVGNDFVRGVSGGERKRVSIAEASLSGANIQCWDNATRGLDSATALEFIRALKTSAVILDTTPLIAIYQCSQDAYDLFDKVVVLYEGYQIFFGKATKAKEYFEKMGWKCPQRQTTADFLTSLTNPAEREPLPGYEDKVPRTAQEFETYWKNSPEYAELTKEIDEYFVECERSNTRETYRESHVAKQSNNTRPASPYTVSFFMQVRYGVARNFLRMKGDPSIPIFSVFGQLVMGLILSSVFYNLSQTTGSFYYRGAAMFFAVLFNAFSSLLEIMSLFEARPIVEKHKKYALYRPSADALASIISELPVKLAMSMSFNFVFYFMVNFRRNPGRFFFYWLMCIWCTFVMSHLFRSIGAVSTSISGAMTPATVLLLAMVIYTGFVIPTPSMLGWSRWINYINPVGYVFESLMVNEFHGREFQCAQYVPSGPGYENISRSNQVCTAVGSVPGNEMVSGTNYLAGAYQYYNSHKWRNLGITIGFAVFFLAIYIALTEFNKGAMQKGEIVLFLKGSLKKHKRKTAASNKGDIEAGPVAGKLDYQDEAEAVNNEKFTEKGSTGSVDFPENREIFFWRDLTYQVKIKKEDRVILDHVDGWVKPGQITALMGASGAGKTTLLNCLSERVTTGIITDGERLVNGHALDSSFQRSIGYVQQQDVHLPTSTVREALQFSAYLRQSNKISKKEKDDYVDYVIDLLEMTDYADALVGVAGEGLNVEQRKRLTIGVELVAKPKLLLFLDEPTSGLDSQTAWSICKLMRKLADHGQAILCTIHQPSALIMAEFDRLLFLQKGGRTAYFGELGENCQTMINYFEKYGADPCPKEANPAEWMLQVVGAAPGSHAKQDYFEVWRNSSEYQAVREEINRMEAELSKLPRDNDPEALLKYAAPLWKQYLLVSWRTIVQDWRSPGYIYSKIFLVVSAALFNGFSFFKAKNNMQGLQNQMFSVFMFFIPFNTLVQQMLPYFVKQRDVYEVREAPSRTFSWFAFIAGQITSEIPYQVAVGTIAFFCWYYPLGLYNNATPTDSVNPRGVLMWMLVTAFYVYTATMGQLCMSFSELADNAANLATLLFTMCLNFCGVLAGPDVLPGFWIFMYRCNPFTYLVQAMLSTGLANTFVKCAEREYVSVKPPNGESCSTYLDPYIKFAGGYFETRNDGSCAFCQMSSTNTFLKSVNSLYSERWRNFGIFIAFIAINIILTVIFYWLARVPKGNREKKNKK
Turning to `NS(=O)(=O)c1ccc(N2N=C(c3ccccc3)CC2c2ccc(F)cc2)cc1` (stereo unspecified), the call was inactive.
With `O=C(C1CCCN(c2ncnc3c2nc2n3CCCCC2)C1)N1CCN(c2ccccc2)CC1` (stereo unspecified), the result was inactive.
Then `COc1cc(OC)c2ccc(=O)oc2c1C(CCN1CCCC(C)C1)c1ccc(N(C)C)cc1` (stereo unspecified), with “inactive”; and `Cc1cccc(C2CC(c3ccccc3)=NN2c2ccc(S(N)(=O)=O)cc2)c1` (stereo unspecified), with “inactive”.
Take `COc1ccc(CN2C(=O)C(C)Nc3ncnc(N4CCN(c5ccccc5)CC4)c32)cc1` (stereo unspecified): the call was inactive.
As to `COc1ccc([C@H]2CC(=O)C=C(c3ccnc4ccc(Cl)cc34)C2)cc1`, the compound was called inactive.
The same measure for `COc1ccc(-c2sc3ccccc3c2-c2ccc(OCCN(C)C)cc2)cc1`: “inactive”; for `CCO[C@@H]1OC(C(=O)Nc2ccccc2)=C[C@H](c2ccccc2)[C@H]1CCCO`: “inactive”.
In the case of `NC1=NC[C@@H](Cc2ccc(O)cc2)N1CCCCC1CCCCC1`, the compound was classed as inactive.
Regarding `O=C(NC1CCCc2c1cnn2-c1ccccc1F)c1ccccn1` (stereo unspecified), the call was inactive.
Consider `CC(C)C(=O)N1CCN(c2ccccc2NC(=O)c2ccc3c(c2)OCCO3)CC1`, for which the compound was classed as inactive.
With `O=C(C[n+]1cc(-c2ccc(Cl)cc2)n2c1CCC2)N1c2ccccc2Sc2ccccc21`, the compound was called inactive.
As to `COc1ccc(C2CC(c3ccccc3C(F)(F)F)=NN2c2ccc(S(N)(=O)=O)cc2)cc1` (stereo unspecified), the compound was classed as inactive.
Consider `CCOc1cccc2sc(NC(=O)c3ccc(Br)s3)nc12`, for which the compound was called inactive.
On to `Cc1ccc2sc(N(CCCN(C)C)C(=O)c3ccc(Br)s3)nc2c1C`, for which the call was inactive.
Then `O=C(c1ccc2c(c1)OCO2)N1CCC2(CC1)Oc1ccc(F)cc1C(=O)C21CC(c2ccc(Cl)cc2)=NO1` (stereo unspecified), with “inactive”.
The same measure for `O=C(Nc1ccccc1)C1=C[C@@H](c2ccc(C(F)(F)F)cc2)C[C@@H](OCCCCO)O1`: “inactive”; for `O=C(c1ccc2c(c1)OCO2)N1CCC2(CC1)Oc1ccc(F)cc1C(=O)C21CC(c2ccccc2)=NO1` (stereo unspecified): “inactive”.
`CC1CN(c2nc3ccccc3nc2C(C#N)C(=O)NCc2ccc3c(c2)OCO3)CC(C)O1` (stereo unspecified): the compound was classed as inactive.
The same measure for `Cc1cc(C(=O)NC2CC(C)(C)Cc3c2cnn3-c2ccc(F)cc2)no1` (stereo unspecified): “inactive”; for `O=C(CSc1nnc(Cc2cccs2)n1Cc1ccco1)Nc1ccc(Br)cc1`: “inactive”.
With `O=C(/C=C/c1cccs1)N1CCC2(CC1)Oc1ccc(F)cc1C(=O)C21CC(c2ccccc2)=NO1` (stereo unspecified), the compound was called inactive.
Regarding `CCc1ccc(C2=NN(c3ccc(S(N)(=O)=O)cc3)C(c3ccc(F)cc3)C2)cc1` (stereo unspecified), the result was inactive.
Then `CCCCCc1cc(=O)oc2c(C(CCN3CCCC(C)C3)c3ccc(N(C)C)cc3)c(OC)cc(OC)c12` (stereo unspecified), with “inactive”; and `COc1ccc(CNC(=O)C(C#N)c2nc3ccccc3nc2N2CCN(C)CC2)cc1` (stereo unspecified), with “inactive”; and `Cc1ccc(C2CC(c3ccccc3)=NN2c2ccc(S(N)(=O)=O)cc2)cc1` (stereo unspecified), with “inactive”.
As to `Cc1ccc2c(c1)[C@H]1[C@H](CO2)[C@H](c2ccccc2)[C@]2(C)C(=O)Nc3cc(F)c(F)cc3C(=O)N12`, the compound was classed as inactive.
The same measure for `Nc1ccc(C(=O)OCCc2ccccc2)cc1`: “inactive”; for `COc1ccc(C(=O)NC2CC(C)(C)Cc3c2cnn3-c2ccccc2)c(OC)c1` (stereo unspecified): “inactive”; for `COc1ccc(OC)c2sc(NC(=O)c3ccc(Br)s3)nc12`: “inactive”.
Then `NC1=NC[C@H](Cc2ccc(O)cc2)N1CCCCC1CCCCC1`, with “inactive”.
